High-throughput results: PubChem, several laboratories
Sampled rows, rich in hits. Any-hit rate of the full collection: about 4.9%.
HSP90 refold inh: blocks HSP90-mediated luciferase refolding in reticulocyte lysate; 0.91% of 290,000 active; AID 1789; Rabbit reticulocyte lysate, luciferase refolding luminescence, 3 h; inhibition, % at 5.6 µM;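 active = inhibition above the screen-wide mean plus 3 SD, computed separately per campaign, cut at about 16% in these data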;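 also: 0% = DMSO wells and 100% = 60 µM geldanamycin wells; inhibitors lower the luminescence because luciferase stays unfolded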
dFosB activator: mouse delta FosB homodimer activation; P13346; purified delta FosB, TAMRA-CDK5 oligo fluorescence polarization; percent of positive-control signal above neutral wells; activation, % at 25 µM; 0.99% of 340,000 active;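 active = mean activation above about 17%, with every replicate also reaching it, limit read from the data, passing the limit was not always enough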
Target sequence (P13346 whole entry, looked up): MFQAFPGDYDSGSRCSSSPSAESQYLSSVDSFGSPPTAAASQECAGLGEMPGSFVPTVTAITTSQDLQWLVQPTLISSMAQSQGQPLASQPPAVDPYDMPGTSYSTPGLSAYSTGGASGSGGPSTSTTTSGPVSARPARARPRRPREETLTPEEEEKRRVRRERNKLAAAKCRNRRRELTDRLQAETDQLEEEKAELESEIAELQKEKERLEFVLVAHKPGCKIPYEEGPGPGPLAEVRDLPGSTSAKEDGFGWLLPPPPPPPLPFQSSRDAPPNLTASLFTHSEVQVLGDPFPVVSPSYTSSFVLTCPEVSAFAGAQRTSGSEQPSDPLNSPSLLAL
HSF-1 act: increases HSF-1 driven luciferase reporter signal; NIH3T3-HGL HSF-1 luciferase reporter, MG132, 8 h; 100% = twice DMSO control signal; activation, % at 9 µM; 1.7% of 300,000 active; AID 504408;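 active = mean replicate activation of at least 50% with a set share of replicates each reaching 50%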;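 also: 0% = median of the neutral control wells and 100% = twice that signal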
HSF1 inhib: HSF1 inhibition; activity change, negative = inhibition, % at 7.5 µM (by protocol); NIH3T3-HGL HSE-luciferase, MG132-induced, luminescence 8 h; active compounds read low; 0.77% of 300,000 active; AID 2098;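 active = more than half of replicate wells show activity change below -50%, luminescence cut by over half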;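 also: luciferase reports HSF-1 transcriptional activity via heat shock element; 0% = median of DMSO wells and -100% = zero luminescence signal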
MPTP inh: inhibitors of mitochondrial permeability transition pore. isolated mouse mitochondria, Ca2+ swelling absorbance, 30 min. inhibition, % at 10 µM. 1.4% of 360,000 active;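 active = inhibition of 50% or more, scaled per plate between neutral and stimulator controls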;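 also: 0% = DMSO wells given calcium and 100% = 1 mM EGTA wells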
Platelet DG rel: platelet dense granule release activity. human platelet-rich plasma, SFLLRN dense granule ATP release, luminescence. AID 1663. 0.22% of 300,000 active. inhibition, %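 (compounds screened at 7.5 µM in platelet-rich plasma)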;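 active = mean replicate score, as percent of positive control, at or above 50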
An asterisk follows results filed as active; nt = not tested or not shown.

SMILES | HSP90 refold inh | dFosB activator | HSF-1 act | HSF1 inhib | MPTP inh | Platelet DG rel
Cc1nnc(NCc2ccco2)s1 | 0.6 | 3.0 | 6.5 | -6.9 | 0.0 | -8.0
c1ccc(Cc2cc(-c3ccccc3)on2)cc1 | -0.4 | 0.8 | 70.7* | 23.5 | 1.7 | -1.0
COc1cccc(CNC(=O)Cn2c(=O)c3cccn3c3ccccc32)c1 | -0.7 | 14.5 | -88.7 | -86.0* | -1.0 | -3.5
CCOC(=O)NN1C(=O)c2ccccc2NC1c1ccccc1F (stereo not given) | -2.6 | -3.6 | 6.1 | -1.5 | -0.3 | 2.1
CN(C(=O)CSc1nnc(-c2cccnc2)o1)C1CCCCC1 | nt | -0.8 | nt | nt | -0.9 | nt
O=C1COc2ccc(N3C(=O)c4ccccc4C3=O)cc2N1 | -2.0 | nt | -28.6 | -11.7 | nt | 3.2
CN(C)NC(=S)Nc1cccc(C(F)(F)F)c1 | -1.4 | 5.2 | 5.8 | -3.6 | -1.7 | 0.3
COc1cccc(C(=O)Nc2ccc(C3CC3(Cl)Cl)cc2)c1 (stereo not given) | -2.1 | -4.8 | 102.7* | 61.5 | 23.3 | 35.4
Nc1nc(Nc2ccccc2)sc1C(=O)c1ccccc1 | 2.1 | -0.5 | 62.1* | 25.2 | 1.6 | -3.9
Cc1ccc(S(=O)(=O)/C(=C/Cl)NC(=O)c2ccccc2)cc1 | 8.2 | -3.5 | 90.5* | 62.1 | 0.9 | 6.6
CN(C)C(=O)COC(=O)c1ccccc1NC(=O)c1ccco1 | -0.7 | -9.8 | -7.7 | -6.3 | 0.0 | 4.9
COc1ccccc1NC(=O)Nc1nnc(CC(=O)Nc2ccccc2)s1 | -5.2 | nt | 6.6 | -4.3 | nt | -4.2
C=C(C)CNC(=S)Nc1nc2c(cc1C(=O)OCC)CCCC2 | -2.5 | 2.8 | 59.8* | 35.9 | 0.7 | 2.2
O=C(NCc1cccnc1)c1cc(C2CCCCN2C(=O)c2ccccc2)on1 (stereo not given) | nt | nt | nt | nt | 3.5 | nt
Cc1ccc(-c2nnn(CCOc3cccc(Br)c3)n2)cc1 | -2.1 | 3.4 | -5.5 | -2.2 | 0.6 | -1.1
COc1cccc(C(c2sc3nc(C)nn3c2O)N2CCN(C(=O)c3ccco3)CC2)c1 (stereo not given) | 1.1 | -8.3 | -88.1 | -84.7* | -0.8 | 5.3
Cc1ccc(-c2noc(C3CCCCC3)n2)cc1 | -4.3 | -0.9 | 42.8 | 21.8 | -2.0 | 2.1
Cc1ccc(C(=O)Nc2ccc3c(c2)CCC3)o1 | 1.8 | -0.5 | 63.2* | 32.2 | -0.2 | 4.1
Clc1ccc(Cn2nc(-c3ccccc3)nc2-c2ccccc2)cc1 | 0.0 | -10.2 | 53.5* | 37.6 | 3.4 | -13.1
O=[N+]([O-])c1ccc(-c2csc(N3CCc4ccccc4C3)n2)cc1 | -0.4 | 0.0 | -2.1 | 0.6 | 3.5 | -13.3
CCCN(CC(=O)Nc1ccccc1OC)C(=O)c1ccc(COc2ccccc2)o1 | nt | -12.4 | nt | nt | -0.2 | nt
COC(=O)C(Sc1ccc(Cl)cc1)C1SC(=S)N(Cc2ccccc2)C1=O (stereo not given) | nt | nt | nt | nt | -3.6 | nt
CN(C(=O)CCNC(=O)Cn1cnc2ccccc2c1=O)c1ccccc1F | -1.2 | 1.0 | -91.1 | -89.5* | -0.4 | 1.5
C/C(=N\NC(=O)c1ccncc1)c1cccc(NC(=O)c2ccc(C(C)(C)C)cc2)c1 | 6.6 | -11.8 | 8.2 | 6.4 | 1.1 | 3.4
Cc1ccccc1Oc1nc2c(C)cccn2c(=O)c1/C=C(\C#N)C(=O)Nc1c(C)n(C)n(-c2ccccc2)c1=O | 0.0 | 2.8 | 136.6* | 104.8 | -0.2 | -1.1
CCNS(=O)(=O)c1cccc(C(=O)c2c(C)cc3ccccn23)c1 | 1.5 | -7.1 | 18.8 | 4.4 | 3.7 | -0.5
O=C(Nc1cccc(Cl)c1)NC1CC2CCC(C1)N2Cc1ccco1 (stereo not given) | 1.0 | -17.6 | -2.6 | -3.6 | -1.0 | -6.5
O=C(COC(=O)CNC(=O)c1ccccc1F)Nc1cccnc1Cl | -5.8 | -7.6 | -81.0 | -77.0* | -0.3 | -37.7
